In PubChem BioAssay (NCATS):
Results filed as inconclusive are left out. Active and inactive are the calls of the source. Calls follow the shape of the dose curve; as a rule, active = well fitted inhibition curve with a large enough effect; inconclusive = small, poorly fitted or top-dose-only effect; inactive = flat fitted curve, though single readings scatter.

Experiments:
Assay in all cases: qHTS profiling for inhibitors of Plasmodium falciparum proliferation (AID 504749); also: nearly all actives have a fitted effect of over 60% in size
Conditions in all cases: P. falciparum in erythrocytes, SYBR Green DNA, 72 h; series mostly up to 28.7 µM
[1] = test system: DFO2036
How it was run: (§1)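 P. falciparum-infected erythrocytes (0.3% parasitemia, 2.5% hematocrit final) were exposed to compounds for 72 h at 37 C in 5% CO2, then lysed with SYBR Green buffer overnight at room temperature; parasite DNA fluorescence was normalized to artemisinin and DMSO controls.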

[2] = test system: DIV14
How it was run: as §1

[3] = test system: DIV17
How it was run: as §1

[4] = test system: DIV30
How it was run: as §1

[5] = test system: ECU
How it was run: as §1

[6] = test system: FAB9
How it was run: as §1

[7] = test system: GB4
How it was run: as §1

[8] = test system: ICS
How it was run: as §1

[9] = test system: N140
How it was run: as §1

[10] = test system: P94_40
How it was run: as §1

[11] = test system: PAD
How it was run: as §1

[12] = test system: PC15
How it was run: as §1

[13] = test system: PC26
How it was run: as §1

[14] = test system: PC49
How it was run: as §1

[15] = test system: CP329
How it was run: as §1

[16] = test system: CP335
How it was run: as §1

[17] = test system: Dd2
How it was run: as §1

[18] = test system: HB3
How it was run: as §1

[19] = test system: JCK
How it was run: as §1

[20] = test system: P93_24
How it was run: as §1

Measured: Potency
Potency is read from the fitted curve at half-maximal effect.

CCOC(=O)N1CCC(=C2c3ccc(Cl)cc3CCc3cccnc32)CC1
inactive: [1] | [6]
active: [2] 7.57 µM | [3] 9.53 µM | [4] 13.5 µM | [5] 12.6 µM | [7] 12 µM | [8] 2.24 µM | [9] 3.98 µM | [10] 11.2 µM | [11] 3.16 µM | [12] 11.2 µM | [13] 12 µM | [14] 4.47 µM

CCCc1nc2c(C)cc(-c3nc4ccccc4n3C)cc2n1Cc1ccc(-c2ccccc2C(=O)O)cc1
inactive: [15] | [6]
active: [16] 6.01 µM | [3] 0.675 µM | [17] 5.01 µM | [18] 10 µM | [8] 0.631 µM | [9] 1.41 µM | [10] 1.78 µM | [11] 1 µM | [12] 2.51 µM | [14] 2.51 µM

Nc1nc2ccc(OC(F)(F)F)cc2s1
inactive: [15] | [16] | [1] | [3] | [4] | [17] | [5] | [6] | [7] | [18] | [8] | [19] | [9] | [20] | [11] | [12] | [13] | [14]

Cc1ccccc1C(OCCN(C)C)c1ccccc1 (centres undefined)
inactive: [17] | [5] | [6] | [18] | [11] | [14]
active: [2] 6.75 µM | [3] 7.57 µM | [9] 12.6 µM

O=C1CCc2cc(OCCCCc3nnnn3C3CCCCC3)ccc2N1
inactive: [15] | [16] | [2] | [3] | [4] | [7] | [8] | [19]

Cc1c(C)c2c(c(C)c1O)CCC(C)(COc1ccc(CC3SC(=O)NC3=O)cc1)O2 (centres undefined)
inactive: [15] | [16] | [1] | [6] | [18] | [19] | [12] | [14]
active: [2] 15.1 µM | [7] 12 µM | [10] 10 µM

CCOC(=O)C1=C[C@@]2(CC)CCCN3CCc4c(n1c1ccccc41)[C@H]32
active: [16] 12 µM | [2] 13.5 µM | [3] 7.57 µM | [4] 12 µM | [7] 7.57 µM | [13] 15.1 µM

NC(N)=NC(=O)c1nc(Cl)c(N)nc1N
active: [2] 9.53 µM | [3] 6.75 µM | [7] 15.1 µM | [18] 11.2 µM | [8] 2.24 µM | [9] 8.91 µM | [20] 7.08 µM | [10] 12.6 µM | [11] 8.91 µM | [12] 7.08 µM
inactive: [15]

Cn1cnc([N+](=O)[O-])c1Sc1ncnc2nc[nH]c12
active: [5] 8.91 µM
inactive: [15] | [16] | [1] | [2] | [4] | [17] | [6] | [18] | [19] | [11] | [14]

CC(C)C[C@H](NC(=O)[C@@H](O)[C@H](N)Cc1ccccc1)C(=O)O
active: [16] 6.01 µM | [1] 5.62 µM | [2] 4.78 µM | [3] 6.75 µM | [4] 6.01 µM | [17] 3.16 µM | [5] 7.94 µM | [6] 10 µM | [7] 4.78 µM | [8] 4.47 µM | [9] 7.94 µM | [20] 5.01 µM | [10] 7.08 µM | [11] 10 µM | [13] 9.53 µM

CN1CCN(CCCN2c3ccccc3Sc3ccc(C(F)(F)F)cc32)CC1
inactive: [6]
active: [16] 5.36 µM | [1] 8.91 µM | [2] 8.49 µM | [3] 7.57 µM | [4] 16.9 µM | [17] 12.6 µM | [7] 7.57 µM | [8] 8.91 µM | [9] 8.91 µM | [20] 2.24 µM | [10] 12.6 µM | [11] 12.6 µM | [12] 10 µM | [13] 13.5 µM

Cc1cc2c(C(C)C)c(O)c(O)c(C=O)c2c(O)c1-c1c(C)cc2c(C(C)C)c(O)c(O)c(C=O)c2c1O
inactive: [6]
active: [17] 11.2 µM | [8] 5.01 µM
